One assay has as its system Klebsiella pneumoniae. The following applies: Concentration 32 ug.mL-1;; ASSAY_TEST Inhibition of Bacterial Growth; detection method Absorption (OD600); MEDIA CAMHB; plate type 384well; NBS; CORNING #3640; time 18 hr.
The subject of the next assay is Candida albicans. Conditions: Concentration 32 ug.mL-1; ASSAY_TEST Inhibition of Fungal Growth; detection method Absorption (OD530).
In the next assay the test system is Cryptococcus neoformans. Conditions: Concentration 32 ug.mL-1; ASSAY_TEST Inhibition of Fungal Growth; detection method Resazurin; Absorption (OD600-OD570); plate type 384well; NBS; CORNING #3640. (Alamar Blue is a resazurin reagent that responds to reducing activity.)

Entries with a potency or affinity are not part of this list.

For the molecule `COc1ccc(NC(=O)Cn2nc3c(SCc4ccc(Cl)cc4)nccn3c2=O)cc1OC`, the values for the Inhibition in the assay with Klebsiella pneumoniae, in the assay with Candida albicans and with Cryptococcus neoformans were 3.8%, 27.48% and -20.96%, respectively.
Consider `COc1ccc(CNC(=O)CCc2nnc3c(N4CCCCC4)nc4ccccc4n23)cc1OC`, for which the values for the Inhibition with Klebsiella pneumoniae, in the assay on Candida albicans and in the assay on Cryptococcus neoformans were 15.18%, 6.91% and -22.66%, respectively.
As to `CCc1nnc2c(SCC(=O)Nc3ccc4c(c3)OCCO4)nc3ccccc3n12`, the Inhibition (in general, the relative decrease from the control value, in per cent) with Klebsiella pneumoniae is on record as 7.64%; with Candida albicans it was 5.98%; in the assay with Cryptococcus neoformans it was -5.14%.

For the origin of these results see ChEMBL document CHEMBL4513146, “CO-ADD screening of Karazin Kharkiv National University (Ukraine) compounds”.
